Gal4-VP16 FLuc = inhibits Gal4-VP16 luciferase reporter, ROR gamma counter-screen; hit rate 3.5% among 310,000; Potency, µM (series often up to 53.6 µM), inactives show top-dose activity, negative = inhibition, usual class: inhibitors; AID 2546; Drosophila S2 Gal4-VP16 UAS-luciferase, luminescence, 20 h;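 note: Gal4-VP16 expression switched on by copper sulfate through the metallothionein promoter; % is set by controls: 0 for no effect and ±100 for the full control effect; nearly all actives have a fitted effect of over 50% in size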
S2 tox = viability counter-screen for ATXN expression inhibitors. S2 cells (HEK-293 line with an ATXN2-luciferase reporter) viability, CellTiter-Fluor protease fluorescence, 24 h. Potency, µM (highest dose often 56.7 µM), hits mostly cytotoxic. hit rate 0.49% among 400,000. AID 651635; note: nearly all actives have a fitted effect of over 40% in size
TGFb inhibitor = blocks TGF-b signaling; HepG2 CAGA-GFP TGF-b/SMAD3 reporter, GFP fluorescence, 18 h; TGF-beta stimulated, 500 pg/mL final; Potency, µM (highest dose often 46.1 µM), without a hit: at the top dose activity, negative = inhibition, hits mostly inhibitors; hit rate 1.2% among 410,000; AID 588855; note: % is set by controls: 0 for no effect and ±100 for the full control effect; nearly all actives have a fitted effect of over 65% in size
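HEPG2 CAGA-GFP cells (1000/well, DMEM with 1% FBS) were pre-incubated 2 h at 37 degrees C, given compound by pin tool, then stimulated with TGF-beta at 500 pg/mL final for 18 h before per-cell GFP fluorescence imaging.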
HepG2 tox = kills HepG2 cells in TGF-b inhibitor counter-screen; hit rate 0.76% among 410,000; Potency, µM (doses to about 46.1 µM), without a hit: at the top dose activity change, negative = cytotoxicity, usual class: cytotoxic; HepG2 CAGA-GFP viability, ATP luminescence, 18 h
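HepG2 CAGA-GFP cells (1000/well, DMEM with 1% FBS) received compound, then TGF-beta at 500 pg/mL final, and were incubated 18 hours at 37 degrees C. Viability was read by CellTiter-Glo luminescence. Media-only wells were set as complete cell-killing and DMSO as no toxicity.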
RORgamma inh = ROR gamma (mouse) transcription inhibition. P51450. Drosophila S2 Gal4-RORgamma UAS-luciferase reporter, 20 h. Potency, µM (top dose mostly 53.6 µM), for inactives: top-dose activity change, negative = inhibition, hits mostly inhibitors. hit rate 5.4% among 310,000. AID 2551; note: % is set by controls: 0 for no effect and ±100 for the full control effect; nearly all actives have a fitted effect of over 60% in size
Target sequence (P51450 whole entry, looked up, the tested form may be a part): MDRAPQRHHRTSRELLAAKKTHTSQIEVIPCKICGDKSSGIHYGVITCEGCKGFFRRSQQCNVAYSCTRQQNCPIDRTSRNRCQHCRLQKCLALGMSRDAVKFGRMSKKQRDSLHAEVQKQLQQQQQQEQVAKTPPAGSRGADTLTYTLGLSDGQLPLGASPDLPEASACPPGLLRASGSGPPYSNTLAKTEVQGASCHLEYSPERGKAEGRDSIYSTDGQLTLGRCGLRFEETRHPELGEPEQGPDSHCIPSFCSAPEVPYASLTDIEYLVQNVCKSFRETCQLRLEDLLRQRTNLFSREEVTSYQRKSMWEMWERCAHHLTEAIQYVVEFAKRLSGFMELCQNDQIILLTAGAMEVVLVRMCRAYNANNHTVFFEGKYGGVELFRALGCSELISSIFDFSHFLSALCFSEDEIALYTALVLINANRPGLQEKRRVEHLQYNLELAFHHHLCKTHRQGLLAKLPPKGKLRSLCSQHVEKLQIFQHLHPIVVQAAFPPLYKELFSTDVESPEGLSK
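Read-out: Photinus luciferase luminescence; inhibitors lower reporter signal. Insect Schneider cells with Gal4-ROR gamma fusion under metallothionein promoter, UAS reporter; 700 uM final copper sulfate induction, 20 hr, ambient temperature.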
ATXN2 expr inh = reduces ATXN2 reporter expression in HEK-293 cells | HEK-293 ATXN2-luciferase reporter, luminescence, 24 h | Potency, µM (series often up to 57 µM), for inactives: at the top dose activity change, negative = inhibition, actives largely listed as inhibitors | hit rate 0.72% among 360,000; note: % is set by controls: 0 for no effect and ±100 for the full control effect; nearly all actives have a fitted effect of over 55% in size
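qHTS (up to 57 uM final) was run with 24 h compound exposure of reporter cells at 37 °C. Each well was multiplexed: SteadyGlo luminescence measured ATXN2-luciferase expression after a fluorogenic Gly-Phe-AFC viability readout (25 uM final).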
* hit, by the source's call; i = inactive; ? = inconclusive; · = no result shown; [ ] = dose if it differs, or a comment. A selection: hits, their analogues and other compounds. The true share with any hit is near 6.1%. Calls come from the whole dose curve; as a rule, active = well fitted curve in the direction sought with a large enough effect; inconclusive = small, poorly fitted or top-dose-only effect, or another doubt; inactive = no such curve, though single readings can be large; an effect the other way counts as inactive or inconclusive. Potency is the fitted concentration of half-maximal effect.

SMILES	Gal4-VP16 FLuc	S2 tox	TGFb inhibitor	HepG2 tox	RORgamma inh	ATXN2 expr inh
COc1cc(NC(=S)NCCc2c[nH]c3ccccc23)c(OC)cc1Cl	3.5µM*	i	?	-49%	7.1µM*	-10%
Cc1cccc(C(=O)O/N=C(\N)c2ccccn2)c1	10µM*	i	?	-27%	13µM*	?
CCCSc1nsc(NC(=O)C(c2ccccc2)c2ccccc2)n1	6%	i	18µM*	6.3µM*	-6%	?
O=C(Oc1ccc(Cl)cc1)c1ccc2nccnc2c1	-1%	i	5%	-10%	-35%	2%
C/C(=C\C(=O)c1ccc(Cl)cc1Cl)N(C)C	?	i	6%	2%	16µM*	18%
COc1ccc(NC(=S)NCCCCCC(=O)C[N+](=O)[O-])cc1	?	i	-18%	-1%	4.5µM*	9%
C=C1C(=O)C23CCC4C(C)(C(=O)OC)CCCC4(C)C2CCC1(O)C3 (centres undefined)	·	5.3µM*	3.2µM*	2.8µM*	·	?
O=C(N/N=C(/CC(=O)c1cccs1)C(F)(F)F)c1ccc(O)cc1	?	i	?	2%	18µM*	-8%
COc1ccc2cc3cc(C(=O)Nc4cc(C)c(Cl)cc4OC)oc3nc2c1	·	i	0%	-1%	·	2%
O=C(Nc1ccccc1)Nc1cc(OCC(F)(F)F)cc(OCC(F)(F)F)c1	16µM*	i	?	11µM*	?	-10%[11.3 µM]
CN(C)CCN(Cc1ccco1)C(=O)c1cc2c(s1)-c1ccccc1OC2	·	·	?	13µM*	·	·
CCCCNC(=O)NC1(C(F)(F)F)Oc2ccccc2O1	1%	i	17%	-1%	-6%	-16%
CN1CCN(c2ncc3nc(-c4cccs4)c(=O)n(Cc4cccs4)c3n2)CC1	?	·	·	·	13µM*	·
O=C1CS/C(=C/C(=O)c2cccc(Cl)c2)N1	?	i	4%	-3%	5.6µM*	?
COc1cccc(C(C)(O)c2nc(/C=C/c3ccccc3)cs2)c1 (centres undefined)	·	i	14µM*	-24%	·	-2%
Cc1ccc(-n2ncc(C(=O)N3CCN(Cc4ccccc4)CC3)c2C2CCN(C(=O)OC(C)(C)C)CC2)c(C)c1	·	i	16%	10%	·	4%
COc1ccc(NC(=O)c2nc(S(=O)(=O)Cc3cccc(C)c3)ncc2Cl)c(OC)c1	7.9µM*	i	38%	0%	?	·
Cc1ccc(/C=C2\Sc3ccccc3C2=O)s1	?	?	-18%	-24%	11µM*	48%
COc1cc2c(cc1OC)n(CC(=O)c1ccc(C)cc1)c(=O)n1nc(CCn3nc(C)cc3C)nc21	·	·	8%	-10%	·	·
COC(=O)c1sccc1S(=O)(=O)N(CC(=O)Nc1c(C)cccc1C)c1ccc(C)c(C)c1	·	?	-30%	-16%	·	-10%
CCC(=O)N(C1=C(NC)C(=O)c2ccccc2C1=O)C(C)C	-13%	?	?	-71%	?	·
Cc1cc(N/N=C/c2ccc(Cl)cc2)nc(NCc2ccccc2)n1	?	?	?	-60%	?	0%
Cc1c(NC(=S)/C=C2\N(C)c3ccccc3C2(C)C)c(=O)n(-c2ccccc2)n1C	?	?	6%	-12%	13%	-6%
CCOC(=O)c1cnc2ccc(Br)cc2c1NCCO	-1%	i	0%	-42%	11%	-16%
CN(C)S(=O)(=O)c1cccc(NC(=O)COC(=O)CCSc2ccc(Cl)cc2)c1	-1%	i	8%	2%	-1%	-9%
SMILES	Gal4-VP16 FLuc	S2 tox	TGFb inhibitor	HepG2 tox	RORgamma inh	ATXN2 expr inh
Cc1coc2cc3oc(=O)c(CCC(=O)NCc4ccccc4Cl)c(C)c3cc12	·	i	-2%	-6%	·	6%
CCC(CC)[C@H](NC(C)=O)[C@@H]1[C@H](O)[C@@H](C(=O)O)C[C@@H]1N=C(N)N	·	·	·	·	·	3%
COc1cccc(/C=N/n2c(C3CCCCC3)n[nH]c2=S)c1	10µM*	i	-20%	-12%	4.5µM*	·
OC1(c2ccc(Cl)cc2)CCN(Cc2cn[nH]c2-c2ccccc2)CC1	8%	i	?	-29%	-10%	-36%
COC(=O)CC1Oc2ccccc2-n2cc(-c3ccc(F)cc3)nc21 (centres undefined)	·	i	?	-18%	·	-23%
CCc1ccc(NC(=O)C2CCCN(c3nn4cc(-c5ccc(OC)cc5)nc4s3)C2)cc1 (centres undefined)	·	·	-25%	-7%	·	·
O=C(Nc1ccccc1)Nc1cc(Cl)cc(Cl)c1	?	?	16µM*	-82%	?	?
CSc1cccc(Nc2cc(C(=O)NCCCN(Cc3ccccc3)C(C)C)c3ccccc3n2)c1	·	?	?	10µM*	·	25µM*
Cc1cc(C)c2[nH]c(O)c(N=NC(=S)NCC3CCCO3)c2c1 (centres undefined)	7.1µM*	i	0%	-9%	5µM*	-5%
COC(=O)CSc1nc2sc3c(c2c(=O)n1Cc1ccccc1)CCC(C(C)(C)C)C3 (centres undefined)	·	i	-2%	1%	·	2%
COc1ccc(-c2csc3nc(-c4ccccc4C)oc(=O)c23)cc1OC	·	i	-3%	-1%	·	-5%
Cc1ccc(S(=O)(=O)NCC2NCCc3ccccc32)cc1 (centres undefined)	6%	i	5%	8%	18µM*	-7%[11.3 µM]
CCOc1ccccc1Oc1cn[nH]c1-c1ccc(O)cc1O	?	i	0%	0%	-31%	-18%
COC(=O)C1CCN(Cc2ccc3c(c2)CN(C(=O)c2cc(C)on2)CCO3)CC1	·	i	·	·	·	·
COc1ccc(COC(=O)N/N=C2/C[C@@H](O)[C@@H](O)[C@@H]3[C@@H]4C(=O)N(C[C@@H]5CCCO5)C(=O)[C@H]4CC[C@H]23)cc1	-10%[10 µM]	·	·	·	-1%[10 µM]	·
COc1ccc(C(=O)NC(=S)NNC(=O)COc2ccccc2)cc1	?	i	-7%	-19%	7.1µM*	?
O=C(Nc1nnc(-c2ccco2)s1)c1ccccc1	-13%	i	1%	-2%	?	-31%
